Screens from PubChem BioAssay.
Compounds with a hit are over-represented: about 2.5% of the library has one in this group of screens.
Cruzain noTriton – qHTS Assay for Promiscuous and Specific Inhibitors of Cruzain (without detergent); Cruzipain (Trypanosoma cruzi), P25779; actives 2.3% (n = 200,000); Potency, µM, for inactives: max response, negative = inhibition, hits mostly inhibitors; AID 1476, 2009; purified cruzain, Z-FR-AMC fluorescence, no detergent;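 further: plate controls were enzyme without inhibitor for no effect and buffer without enzyme for full effect; nearly all actives have a fitted effect of over 40% in size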
Target sequence (P25779 123-467 limits assumed): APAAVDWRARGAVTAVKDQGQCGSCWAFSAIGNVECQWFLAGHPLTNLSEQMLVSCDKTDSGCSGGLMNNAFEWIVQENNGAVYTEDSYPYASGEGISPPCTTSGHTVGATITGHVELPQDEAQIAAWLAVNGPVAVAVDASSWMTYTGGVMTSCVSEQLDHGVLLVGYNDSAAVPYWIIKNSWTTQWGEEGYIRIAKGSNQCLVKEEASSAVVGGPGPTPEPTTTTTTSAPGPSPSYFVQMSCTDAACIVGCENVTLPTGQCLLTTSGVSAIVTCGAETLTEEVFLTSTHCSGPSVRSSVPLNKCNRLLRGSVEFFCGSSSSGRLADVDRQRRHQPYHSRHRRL
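Purified cruzain at 1.5 nM, pre-incubated 15 min with compound at room temperature in 100 mM sodium acetate pH 5.5, 5 mM DTT, 0.00005% Triton X-100. Reaction started with 2 uM Z-FR-AMC; AMC fluorescence increase over 60 s gives rate.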
Cruzain inh Det – qHTS Assay for Promiscuous and Specific Inhibitors of Cruzain (with detergent). Cruzipain (Trypanosoma cruzi), P25779. purified cruzain, Z-FR-AMC fluorescence, 0.01% Triton. Potency, µM, for the others: max response, negative = inhibition, usual class: inhibitors. actives 0.43% (n = 200,000);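 further: plate controls were neutral wells for no effect and buffer without enzyme for full effect; nearly all actives have a fitted effect of over 40% in size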
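Z-FR-AMC hydrolysis (2 uM substrate) by cruzain (1.5 nM) monitored kinetically at ex 360/em 450 nm after 15 min room-temperature compound exposure; 0.01% Triton X-100, pH 5.5, 5 mM DTT.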
The depositor's hits bear a star; ? = inconclusive. The call rests on the fitted dose curve; in most records, active means well fitted curve in the direction sought with a large enough effect; inconclusive means small, poorly fitted or top-dose-only effect, or another doubt; inactive means no such curve, though single readings can be large; an effect the other way counts as inactive or inconclusive. Potency means the concentration at half of the fitted maximal effect.

SMILES | Cruzain noTriton | Cruzain inh Det
CC(C)Sc1ncc(Cl)c(C(=O)Nc2nc3ccc(S(C)(=O)=O)cc3s2)n1 | 5% | 3%
Cc1ccc(OCc2nnc(NC(=O)Cc3cccs3)s2)cc1 | ? | 4%
CC1CC(C)CN(c2ccc(-n3cnnn3)cc2[N+](=O)[O-])C1 (centres undefined) | 3% | -6%
CCc1ccc(C(=O)COC(=O)C(CCSC)NC(=O)c2ccccc2)cc1 (centres undefined) | -12% | -3%
CC(C)NC(=O)[C@@H]1C[C@H]1[C@@H](NC(=O)OCc1ccccc1)c1ccccc1 | -4% | 1%
CCOc1ccc(CNC(=O)c2ccc3c(c2)c(C)c(C)n3Cc2ccccc2)cc1OC | -27% | 0%
O=C(CCSc1nc2ccccc2s1)N/N=C/c1c(O)ccc2ccccc12 | 13µM* | -2%
CCOC(=O)c1cccc(NC(=O)c2cc3sccc3n2Cc2ccc(Cl)cc2)c1 | 9% | 4%
COc1ccc(Cn2c(C(=O)O)c(CNCC(C)c3ccccc3)c3ccc(OC)cc32)cc1 (centres undefined) | 17% | -4%
Cc1ccc(NC(=O)C2CCCN2S(=O)(=O)c2ccc3nc(-c4ccccc4)[nH]c3c2)cc1F (centres undefined) | -4% | 2%
CCCS(=O)(=O)c1nc(S(=O)(=O)c2ccc(C)cc2)c(NCc2ccco2)s1 | 0% | -4%
CCOc1cc(/C=C2\CCC/C(=C\c3cc(Cl)c(O)c(OCC)c3)C2=O)cc(Cl)c1O | 13µM* | 6%
Cc1cc(C)nc(Nc2ccc(N3CCCC3)cc2)n1 | 32µM* | -4%
Cc1ccc(C(=O)c2oc3ccccc3c2NC(=O)c2cc(-c3ccccc3)on2)cc1 | 1% | 0%
Cc1ccc2nc(/C(C#N)=C/c3ccc(-c4ccc(F)cc4F)o3)[nH]c2c1 | 10µM* | -12%
Cc1ccc(S(=O)(=O)N/N=c2\oc3ccccc3cc2C(=O)Nc2cccc(C)c2)cc1 | 7.9µM* | -2%
COc1ccc(S(=O)(=O)c2c(Nc3ccc(F)cc3)sc(C(=O)c3ccc(C)cc3C)c2N)cc1 | 5µM* | -1%
CCOc1ccc(S(=O)(=O)Nc2ccc3c(c2)c(C(C)=O)c(C)n3S(=O)(=O)c2ccc(OCC)cc2)cc1 | ? | 0%
CN(C)[C@H]1C(=O)C(C(=O)NCN2CCCC2)=C(O)[C@]2(O)C(=O)C3=C(O)c4c(O)cccc4[C@](C)(O)[C@H]3C[C@H]12 | 8% | -6%
CSc1cc2c(cc1C(F)(F)F)N(C(=O)Nc1cccnc1)CC2 | 7.9µM* | 1%
O=C1c2ccccc2C(=O)C12OC(c1ccccc1)C1(C(=O)c3ccccc3C1=O)C2c1cccc([N+](=O)[O-])c1 (centres undefined) | 7.9µM* | 0%
COc1cc(/C=N/NC(N)=O)cc(Br)c1OCc1ccccc1C | 20µM* | 3%
COc1ccccc1Nc1nc(-c2sc(NC(=O)CC(C)C)nc2C)cs1 | ? | -2%
O=c1cc(-c2cccc(O)c2O)oc2ccccc12 | 4% | -7%
COCc1cc(=O)[nH]c(Sc2c(-c3ccccc3)c3ccc(Cl)cc3[nH]c2=O)n1 | ? | -2%
SMILES | Cruzain noTriton | Cruzain inh Det
COc1ccc(OC)c(NC(=O)CSc2cn(CC(=O)N3CCCCCC3)c3ccccc23)c1 | -7% | -6%
CCOc1ccccc1C1C(C(=O)Nc2ccccc2)=C(C)Nc2nc(SCC(=O)c3ccc(C)cc3)nn21 (centres undefined) | 1% | 3%
CCN(CC)S(=O)(=O)c1ccc2c(c1)N(CC(=O)Nc1c(C)cccc1C)C(=O)CO2 | -17% | 0%
COc1ccc(CCNC(=O)c2cc3c(=O)n4cccc(C)c4nc3n(Cc3ccncc3)c2=N)cc1 | 13% | 1%
Cc1c(Cc2ccccc2)sc(/N=C/c2c(O)ccc3ccccc23)c1C(N)=O | -19% | -8%
Cc1ccc(NC(=O)C(CC(C)C)NS(=O)(=O)c2ccc3c(c2)oc(=O)n3C)c(C)c1 (centres undefined) | -5% | 0%
CCN(CC)C(=O)c1c(Cl)nc(C)c([N+](=O)[O-])c1C | -5% | 0%
N#Cc1c(NC(=O)c2ccc(-c3ccccc3[N+](=O)[O-])o2)sc2c1CCCC2 | ? | 2%
Cc1ccccc1Nc1nnc(SCc2cc([N+](=O)[O-])cc3c2OCOC3)s1 | 13µM* | 1%
COc1ccc2c(c1)C1=NN(/C(C)=C\C(C)=O)C(c3ccccc3)C1CC2 (centres undefined) | 25µM* | -7%
COC(=O)c1c(NC(=S)Nc2cc(OC)c(Cl)cc2OC)sc2c1CCCCC2 | 16µM* | -2%
COc1ccc2nc(/C=N/NC(=O)[C@H](C)NC(=O)OC(C)(C)C)ccc2c1 | 32µM* | -24%
COc1ccccc1-c1nc(C#N)c(N2CCC(Cc3ccccc3)CC2)o1 | ? | 35µM*
COC(=O)CSc1nc2c(c(-c3ccco3)c1C#N)CCCC2 | 20µM* | 28µM*
CCOc1cc(/C=N/NC(=O)C(C)Sc2ccccn2)ccc1O (centres undefined) | 2% | -3%
CCOC(=O)c1c(C)c(C(=O)NCc2ccc(Cl)cc2)c(C)n1C | -14% | -1%
COc1cc(-c2c(C#N)c(N)nc(SCc3ccncc3)c2C#N)cc(OC)c1OC | 0% | -1%
N#Cc1c(/N=C/c2ccccc2)oc(-c2ccccc2)c1-c1ccccc1 | 32µM* | -8%
COC(=O)c1cc(-c2ccc(Br)cc2)on1 | -14% | 1%
CCCC(=O)OC(C(=O)Nc1cc(C(F)(F)F)ccc1Cl)c1ccccc1 (centres undefined) | 19% | -5%
Cc1ccc(-c2csc(NC(=S)NC(=O)c3cc4ccccc4o3)n2)cc1 | 6.3µM* | 0%
Cc1ccc2c(c1)NC(c1cccnc1)=NC(c1ccc(F)cc1)=N2 | 5% | -4%
CCc1ccc(NCc2cc3cc4c(cc3n(CC(=O)Nc3ccc(F)cc3)c2=O)OCCO4)cc1 | 20µM* | -8%
Cc1cccc(N/C(N)=N/c2nc(C(F)(F)F)cc(=O)[nH]2)c1C | ? | -1%
CCOC(=O)CCc1nc2ccccc2[nH]1 | -1% | -5%
SMILES | Cruzain noTriton | Cruzain inh Det
Cc1c(C(N)=O)nnn1-c1ccc(Br)cc1 | 2% | -2%
O=C(Nc1nnc(CCS(=O)(=O)c2ccc3ccccc3c2)s1)c1ccc([N+](=O)[O-])cc1 | 13µM* | -1%
O=c1c2sc3ccccc3c2n(Cc2cccc(Cl)c2)c(=O)n1Cc1ccccc1 | ? | -1%
CCC(C)(C)NC(=S)Nc1ccc(-c2nc3ccc(C)cc3s2)cc1 | ? | -2%
COc1cccc(CS(=O)(=O)c2nnnn2-c2ccccc2)c1 | 4% | 4%
COc1ccc(Cl)cc1NC(=O)Cn1ccn(-c2cc(C)cc(C)c2)c(=O)c1=O | 3% | -3%
CCN1CCc2nc(NC(=O)C(c3ccccc3)c3ccccc3)sc2C1 | -7% | 0%
Cc1ccc(Cl)cc1N1CCN(C(c2cccnc2)c2nnnn2C2CCCCC2)CC1 (centres undefined) | 11% | -6%
Cc1cccc(-n2c(C)cc(/C=C3/C(=N)N4C(c5ccccc5)=CSC4=NC3=O)c2C)c1 | 5µM* | -4%
Cc1cnc(CNc2ncncc2-c2ccccc2C(F)(F)F)cn1 | 6% | 8%
CCOc1cc(/C=N/NC(N)=S)cc(Br)c1OCc1ccccc1C | 1µM* | 3.2µM*
Cn1nnnc1SCc1ccc([N+](=O)[O-])cc1 | 3% | -1%
COc1cccc(/C=C(\C#N)c2nc3ccc(C)cc3[nH]2)c1 | ? | -2%
O=C(Nc1ccccc1)/C(=C/c1ccccc1)c1ccccc1 | 13µM* | -3%
O=C1C(=O)N(C2CCN(C(=O)c3cccc(Cl)c3)CC2)CCN1Cc1ccc(F)cc1 | -7% | 0%
c1ccc(C(c2ccccc2)N2CC[C@@]3(CCCNC3)C2)cc1 | -6% | -1%
